# Measurements taken from PubChem BioAssay (EPA / NIEHS).
# Values joined by “and” are separate entries in the source; they are usually repeats but may differ in a detail not shown here. Equal values may be shown once. Results filed as inconclusive are left out. The source holds several records for some structures; these can differ, active in one and inactive in another. Active and inactive are the calls of the source. How the source made its calls: active means hit-call score of the fitted dose curve at least 0.9, where 1 is the maximum; inconclusive means response in the unintended direction; inactive means score below 0.9.
# Legend:
# [1] = molecular target: human Phosphoinositide 3-kinase alpha (PI3Ka), PIK3CA (gene 5290) (UniProt P42336); experiment: NVS_ENZ_hPI3Ka: NovaScreen (NVS) Enzymatic Assay for human Phosphoinositide 3-kinase alpha (PI3Ka) (AID 2283196)
# Method in brief: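 Chemicals were first screened at 25 uM in duplicate, then hits were run as concentration series up to 50 uM. Enzyme activity was measured by fluorescence after mobility-shift separation, with loss of signal relative to DMSO taken as activity.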
# [2] = molecular target: human p21 Activated Kinase 4 (PAK4), PAK4 (gene 10298) (UniProt O96013); experiment: NVS_ENZ_hPAK4: NovaScreen (NVS) Enzymatic Assay for human p21 Activated Kinase 4 (PAK4) (AID 2283189)
# Method in brief: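 Cell-free recombinant human PAK4 activity assay; fluorescent substrate and product separated by electrophoretic mobility shift, read 1 h after dosing. Initially tested in duplicate at 25 uM, relative to DMSO baseline.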
# [3] = molecular target: human Matrix Metalloproteinase-9 (MMP9), MMP9 (gene 4318) (UniProt P14780); experiment: NVS_ENZ_hMMP9: NovaScreen (NVS) Enzymatic Assay for human Matrix Metalloproteinase-9 (MMP9) (AID 2283190);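 further: cell-free recombinant MMP9 protease activity read by fluorescent substrate signal; active means inhibition seen as loss of fluorescence signal versus DMSO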
# Method in brief: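 Inhibition was scored as loss of fluorescence signal against DMSO controls. The recombinant protease was exposed to chemicals for 1 hour before reading; initial testing used 25 uM in duplicate.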
# [4] = molecular target: human Phosphodiesterase 4A1 (PDE4A1), PDE4A (gene 5141) (UniProt P27815); experiment: NVS_ENZ_hPDE4A1: NovaScreen (NVS) Enzymatic Assay for human Phosphodiesterase 4A1 (PDE4A1) (AID 2283191)
# Method in brief: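 Cell-free recombinant human PDE4A1 with fluorescent substrate; product separated by electrophoretic mobility shift, 1 h. Screened at 25 uM, then up to 50 uM in concentration-response; loss of signal fitted against DMSO.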
# [5] = molecular target: human Phosphodiesterase 5 (PDE5), PDE5A (gene 8654) (UniProt O76074); experiment: NVS_ENZ_hPDE5: NovaScreen (NVS) Enzymatic Assay for human Phosphodiesterase 5 (PDE5) (AID 2283194)
# Method in brief: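 Recombinant human PDE5 with specific substrate, read 1 h after dosing by fluorescence with electrophoretic mobility-shift separation of substrate and product. Initial single-concentration duplicate screen at 25 uM, actives followed in concentration series; loss of activity versus DMSO.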
# [6] = molecular target: PPP2CA (gene 5515) (UniProt P67775); experiment: NVS_ENZ_hPPP2CA: NovaScreen (NVS) Enzymatic Assay for human Protein Phosphatase 2 Aatalytic subunit Alpha (PPP2CA) (AID 2283199)
# Method in brief: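 Recombinant human PPP2CA with fluorescent substrate; product separated from substrate by electrophoretic mobility shift, read 1.33 h after dosing. Duplicate single-point at 25 uM, then singleton concentration-response up to 50 uM; loss of signal versus DMSO.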
# [7] = molecular target: human Phosphatase and Tensin Homolog (PTEN), PTEN (gene 5728) (UniProt P60484); experiment: NVS_ENZ_hPTEN: NovaScreen (NVS) Enzymatic Assay for human Phosphatase and Tensin Homolog (PTEN) (AID 2283203)
# Method in brief: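 Cell-free recombinant human PTEN with fluorescent substrate; product separated by electrophoretic mobility shift and read by fluorescence 1 h after dosing. Primary screen in duplicate at 25 uM, actives followed in concentration series versus DMSO.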
# [8] = molecular target: human NIMA (Never In Mitosis Gene A)-Related Kinase 2 (NEK2), NEK2 (gene 4751) (UniProt P51955); experiment: NVS_ENZ_hNEK2: NovaScreen (NVS) Enzymatic Assay for human NIMA (Never In Mitosis Gene A)-Related Kinase 2 (NEK2) (AID 2283188)
# Method in brief: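 Cell-free NEK2 enzyme activity after 1 h exposure, read by fluorescence with electrophoretic mobility shift separating substrate and product. Primary screen in duplicate at 25 uM; actives then run as concentration series. Loss of signal versus DMSO scored.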
# [9] = molecular target: Tyrosine-protein phosphatase non-receptor type 14 (Homo sapiens) (UniProt Q15678); experiment: NVS_ENZ_hPTPN14: NovaScreen (NVS) Enzymatic Assay for human Protein Tyrosine Phosphatase Non-receptor Type 14 (PTPN14) (AID 2283206)
# Method in brief: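 Cell-free recombinant human PTPN14 with fluorescent substrate, read 0.5 h after dosing by fluorescence and electrophoretic mobility shift separating substrate from product. Primary screen at 25 uM in duplicate; hits run to 50 uM maximum; loss of signal versus DMSO.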
# [10] = molecular target: Serine/threonine-protein phosphatase PP1-alpha catalytic subunit (Homo sapiens) (UniProt P62136); experiment: NVS_ENZ_hPPP1CA: NovaScreen (NVS) Enzymatic Assay for human Protein Phosphatase 1 Aatalytic subunit Alpha (PPP1CA) (AID 2283200)
# Method in brief: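 Recombinant enzyme activity read by fluorescence with electrophoretic mobility shift separating substrate from product, 1.33 h after dosing; loss of signal vs DMSO baseline. Primary screen in duplicate at 25 uM; actives retested in concentration-response up to 50 uM.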
# [11] = molecular target: human Phosphodiesterase 10 (PDE10), PDE10A (gene 10846) (UniProt Q9Y233); experiment: NVS_ENZ_hPDE10: NovaScreen (NVS) Enzymatic Assay for human Phosphodiesterase 10 (PDE10) (AID 2283195)
# Method in brief: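 PDE10A, cell-free; 1 h incubation; fluorescence intensity + electrophoretic mobility shift separating substrate/product; DMSO = baseline; 25 uM duplicate primary, CRC up to 50 uM.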
# [12] = molecular target: human Protein Tyrosine Phosphatase Non-receptor Type 1 (PTPN1), PTPN1 (gene 5770) (UniProt P18031); experiment: NVS_ENZ_hPTPN1: NovaScreen (NVS) Enzymatic Assay for human Protein Tyrosine Phosphatase Non-receptor Type 1 (PTPN1) (AID 2283201)
# Method in brief: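 Cell-free fluorogenic-substrate activity assay on recombinant enzyme, read 1.33 h after dosing by fluorescence and electrophoretic mobility shift; loss of signal vs DMSO baseline. Primary screen in duplicate at 25 uM, hits then run in concentration-response up to 50 uM.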
# [13] = molecular target: Tyrosine-protein phosphatase non-receptor type 11 (Homo sapiens) (UniProt Q06124); experiment: NVS_ENZ_hPTPN11: NovaScreen (NVS) Enzymatic Assay for human Protein Tyrosine Phosphatase Non-receptor Type 11 (PTPN11) (AID 2283202)
# Method in brief: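 Recombinant human PTPN11 activity on a fluorescent substrate, with substrate/product separated by electrophoretic mobility shift; read 0.5 h after dosing, loss of signal vs DMSO. Duplicate 25 uM screen, then concentration-response up to 50 uM.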
# [14] = molecular target: Tyrosine-protein phosphatase non-receptor type 12 (Homo sapiens) (UniProt Q05209); experiment: NVS_ENZ_hPTPN12: NovaScreen (NVS) Enzymatic Assay for human Protein Tyrosine Phosphatase Non-receptor Type 12 (PTPN12) (AID 2283204)
# Method in brief: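 Single-concentration duplicates (25 uM) preceded singleton concentration-response up to 50 uM for chemicals passing threshold. Cell-free recombinant PTPN12 activity was read 1.33 h after dosing via fluorescence after mobility-shift separation; loss of signal versus DMSO.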
# [15] = molecular target: Tyrosine-protein phosphatase non-receptor type 13 (Homo sapiens) (UniProt Q12923); experiment: NVS_ENZ_hPTPN13: NovaScreen (NVS) Enzymatic Assay for human Protein Tyrosine Phosphatase Non-receptor Type 13 (PTPN13) (AID 2283205)
# Method in brief: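 Cell-free assay of recombinant human PTPN13 with a fluorescent substrate, product separated by electrophoretic mobility shift and read 0.5 h after dosing. Primary screen at 25 uM in duplicate, then concentration-response up to 50 uM. Loss of signal fitted against DMSO.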
# [16] = molecular target: human Protein Tyrosine Phosphatase Non-receptor Type 2 (PTPN2), PTPN2 (gene 5771) (UniProt P17706); experiment: NVS_ENZ_hPTPN2: NovaScreen (NVS) Enzymatic Assay for human Protein Tyrosine Phosphatase Non-receptor Type 2 (PTPN2) (AID 2283207)
# Method in brief: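 Cell-free recombinant enzyme with fluorescent substrate, product separated by electrophoretic mobility shift; read 1 h after dosing. Primary screen single concentration (25 uM) in duplicate; actives followed in concentration series; loss of signal versus DMSO.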
# [17] = molecular target: human Protein Tyrosine Phosphatase Non-receptor Type 4 (PTPN4), PTPN4 (gene 5775) (UniProt P29074); experiment: NVS_ENZ_hPTPN4: NovaScreen (NVS) Enzymatic Assay for human Protein Tyrosine Phosphatase Non-receptor Type 4 (PTPN4) (AID 2283208)
# Method in brief: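 Cell-free assay of PTPN4 expressed in Sf9 cells, using a fluorescent substrate with product separated by mobility shift; read 1.33 h after dosing. Single-point screen at 25 uM, then concentration-response up to 50 uM. Loss of signal relative to DMSO.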
# [18] = molecular target: human Protein Tyrosine Phosphatase Non-receptor Type 9 (PTPN9), PTPN9 (gene 5780) (UniProt P43378); experiment: NVS_ENZ_hPTPN9: NovaScreen (NVS) Enzymatic Assay for human Protein Tyrosine Phosphatase Non-receptor Type 9 (PTPN9) (AID 2283209)
# Method in brief: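 Sf9-expressed enzyme in a cell-free assay, fluorescence read 1.33 h after dosing with mobility-shift separation of substrate and product. Tested at 25 uM in duplicate, then up to 50 uM; signal loss versus DMSO.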
# Sequence of Tyrosine-protein phosphatase non-receptor type 12 (Homo sapiens) (Q05209 whole entry, looked up): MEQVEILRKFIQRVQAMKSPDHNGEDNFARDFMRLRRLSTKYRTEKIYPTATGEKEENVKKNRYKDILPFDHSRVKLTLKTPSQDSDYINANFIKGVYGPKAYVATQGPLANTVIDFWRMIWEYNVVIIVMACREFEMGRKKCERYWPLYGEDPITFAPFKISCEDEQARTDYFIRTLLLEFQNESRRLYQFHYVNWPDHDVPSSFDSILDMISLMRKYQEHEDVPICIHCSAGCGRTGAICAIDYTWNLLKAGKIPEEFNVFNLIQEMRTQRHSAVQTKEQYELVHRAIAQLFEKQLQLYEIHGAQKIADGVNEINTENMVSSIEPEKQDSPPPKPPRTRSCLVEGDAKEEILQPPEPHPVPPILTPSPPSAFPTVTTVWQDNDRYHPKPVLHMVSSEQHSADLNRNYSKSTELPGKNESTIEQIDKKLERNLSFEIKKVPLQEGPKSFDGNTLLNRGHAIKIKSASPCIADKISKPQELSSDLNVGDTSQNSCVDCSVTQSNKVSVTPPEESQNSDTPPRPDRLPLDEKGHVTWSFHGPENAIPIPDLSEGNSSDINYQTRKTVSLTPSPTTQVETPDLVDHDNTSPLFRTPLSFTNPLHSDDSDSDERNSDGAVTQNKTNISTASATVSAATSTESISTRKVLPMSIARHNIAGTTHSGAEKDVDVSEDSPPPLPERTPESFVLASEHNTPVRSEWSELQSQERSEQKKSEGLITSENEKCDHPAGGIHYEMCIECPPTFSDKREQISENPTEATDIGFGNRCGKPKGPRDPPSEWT
# Sequence of human Phosphatase and Tensin Homolog (PTEN), PTEN (gene 5728) (P60484 whole entry, looked up): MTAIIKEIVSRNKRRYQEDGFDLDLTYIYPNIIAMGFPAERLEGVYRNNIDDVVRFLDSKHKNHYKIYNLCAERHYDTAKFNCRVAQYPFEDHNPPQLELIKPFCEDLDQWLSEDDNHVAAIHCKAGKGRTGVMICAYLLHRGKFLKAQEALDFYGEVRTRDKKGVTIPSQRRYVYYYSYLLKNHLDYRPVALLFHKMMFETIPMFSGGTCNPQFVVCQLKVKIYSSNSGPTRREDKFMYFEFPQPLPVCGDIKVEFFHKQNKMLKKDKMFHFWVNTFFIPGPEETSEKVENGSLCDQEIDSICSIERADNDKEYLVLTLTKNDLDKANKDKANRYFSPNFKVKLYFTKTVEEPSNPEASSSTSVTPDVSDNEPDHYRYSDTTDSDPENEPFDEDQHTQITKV
# Sequence of human p21 Activated Kinase 4 (PAK4), PAK4 (gene 10298) (O96013 whole entry, looked up): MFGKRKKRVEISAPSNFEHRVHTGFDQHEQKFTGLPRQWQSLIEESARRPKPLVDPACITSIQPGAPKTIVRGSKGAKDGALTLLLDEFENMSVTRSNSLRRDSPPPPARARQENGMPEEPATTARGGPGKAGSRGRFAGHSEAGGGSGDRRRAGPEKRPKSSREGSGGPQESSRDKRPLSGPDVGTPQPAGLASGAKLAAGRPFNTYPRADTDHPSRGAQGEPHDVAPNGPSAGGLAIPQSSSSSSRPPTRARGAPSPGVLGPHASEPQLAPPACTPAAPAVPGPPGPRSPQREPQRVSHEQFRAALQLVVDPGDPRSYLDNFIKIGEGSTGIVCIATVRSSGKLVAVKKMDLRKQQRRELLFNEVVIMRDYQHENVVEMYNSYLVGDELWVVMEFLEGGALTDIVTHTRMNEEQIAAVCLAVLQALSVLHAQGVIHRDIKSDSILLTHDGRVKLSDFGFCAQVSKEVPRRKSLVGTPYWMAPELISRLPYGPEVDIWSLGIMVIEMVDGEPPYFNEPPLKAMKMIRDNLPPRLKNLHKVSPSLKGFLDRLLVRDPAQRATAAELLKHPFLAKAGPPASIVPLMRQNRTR
# Sequence of human Phosphodiesterase 4A1 (PDE4A1), PDE4A (gene 5141) (P27815 whole entry, looked up): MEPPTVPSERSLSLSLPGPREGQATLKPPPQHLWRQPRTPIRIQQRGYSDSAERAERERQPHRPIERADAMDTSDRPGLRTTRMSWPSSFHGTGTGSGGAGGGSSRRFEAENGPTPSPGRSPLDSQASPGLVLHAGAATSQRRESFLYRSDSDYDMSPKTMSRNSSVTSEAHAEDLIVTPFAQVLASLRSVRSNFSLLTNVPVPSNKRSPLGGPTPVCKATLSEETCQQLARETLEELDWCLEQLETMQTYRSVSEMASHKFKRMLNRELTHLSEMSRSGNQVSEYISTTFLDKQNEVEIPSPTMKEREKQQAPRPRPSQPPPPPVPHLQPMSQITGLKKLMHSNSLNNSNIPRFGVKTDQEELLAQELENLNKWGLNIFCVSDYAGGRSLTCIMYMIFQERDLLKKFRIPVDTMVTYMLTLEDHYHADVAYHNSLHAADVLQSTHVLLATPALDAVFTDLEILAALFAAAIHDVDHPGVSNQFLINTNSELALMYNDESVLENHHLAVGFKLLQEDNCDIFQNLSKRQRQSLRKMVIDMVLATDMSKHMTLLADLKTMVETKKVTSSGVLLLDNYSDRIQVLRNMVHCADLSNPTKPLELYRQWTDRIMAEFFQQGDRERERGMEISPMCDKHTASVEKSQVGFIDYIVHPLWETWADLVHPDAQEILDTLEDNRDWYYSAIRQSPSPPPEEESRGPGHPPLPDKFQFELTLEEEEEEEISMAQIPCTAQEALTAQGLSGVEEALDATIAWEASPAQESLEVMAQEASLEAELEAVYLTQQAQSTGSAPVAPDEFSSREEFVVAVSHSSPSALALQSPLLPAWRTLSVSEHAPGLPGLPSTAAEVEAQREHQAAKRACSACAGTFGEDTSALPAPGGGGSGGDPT
# Sequence of human Phosphoinositide 3-kinase alpha (PI3Ka), PIK3CA (gene 5290) (P42336 whole entry, looked up): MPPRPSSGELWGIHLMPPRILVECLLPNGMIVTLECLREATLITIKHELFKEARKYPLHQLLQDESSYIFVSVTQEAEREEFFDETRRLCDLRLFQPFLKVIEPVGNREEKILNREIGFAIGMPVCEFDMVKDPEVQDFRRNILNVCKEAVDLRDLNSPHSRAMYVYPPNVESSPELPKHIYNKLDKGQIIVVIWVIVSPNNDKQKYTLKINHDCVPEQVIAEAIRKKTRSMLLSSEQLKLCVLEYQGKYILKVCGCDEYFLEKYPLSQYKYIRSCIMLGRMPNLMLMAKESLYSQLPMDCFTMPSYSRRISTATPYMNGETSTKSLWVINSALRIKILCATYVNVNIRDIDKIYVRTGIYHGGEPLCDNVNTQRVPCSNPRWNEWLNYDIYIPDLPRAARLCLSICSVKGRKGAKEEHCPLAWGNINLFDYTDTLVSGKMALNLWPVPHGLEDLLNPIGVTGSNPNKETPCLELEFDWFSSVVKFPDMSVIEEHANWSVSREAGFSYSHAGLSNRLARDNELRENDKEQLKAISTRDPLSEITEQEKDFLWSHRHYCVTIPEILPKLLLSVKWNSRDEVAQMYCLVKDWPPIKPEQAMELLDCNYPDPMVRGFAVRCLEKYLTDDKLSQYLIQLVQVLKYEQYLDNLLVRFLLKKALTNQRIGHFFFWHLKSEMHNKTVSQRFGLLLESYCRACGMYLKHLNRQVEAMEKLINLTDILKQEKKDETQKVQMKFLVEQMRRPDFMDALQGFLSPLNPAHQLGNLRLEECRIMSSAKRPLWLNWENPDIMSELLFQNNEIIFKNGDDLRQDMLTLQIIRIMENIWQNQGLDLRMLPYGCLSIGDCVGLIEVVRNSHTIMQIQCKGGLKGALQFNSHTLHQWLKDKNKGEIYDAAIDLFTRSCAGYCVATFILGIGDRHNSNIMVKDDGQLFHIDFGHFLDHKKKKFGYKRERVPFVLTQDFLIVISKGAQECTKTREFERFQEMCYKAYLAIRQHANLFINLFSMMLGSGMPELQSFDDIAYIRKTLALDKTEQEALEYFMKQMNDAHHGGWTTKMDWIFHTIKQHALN
# Sequence of PPP2CA (gene 5515) (P67775 whole entry, looked up): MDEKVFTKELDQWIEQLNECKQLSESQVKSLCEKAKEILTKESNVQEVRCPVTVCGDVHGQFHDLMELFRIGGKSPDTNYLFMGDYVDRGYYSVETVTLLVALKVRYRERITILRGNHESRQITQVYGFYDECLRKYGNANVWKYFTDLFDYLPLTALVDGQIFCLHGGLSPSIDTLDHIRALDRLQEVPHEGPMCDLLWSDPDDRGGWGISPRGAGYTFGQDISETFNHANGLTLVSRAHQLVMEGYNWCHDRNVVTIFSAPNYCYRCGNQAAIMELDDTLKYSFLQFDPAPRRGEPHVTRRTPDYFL
# Sequence of Serine/threonine-protein phosphatase PP1-alpha catalytic subunit (Homo sapiens) (P62136 whole entry, looked up): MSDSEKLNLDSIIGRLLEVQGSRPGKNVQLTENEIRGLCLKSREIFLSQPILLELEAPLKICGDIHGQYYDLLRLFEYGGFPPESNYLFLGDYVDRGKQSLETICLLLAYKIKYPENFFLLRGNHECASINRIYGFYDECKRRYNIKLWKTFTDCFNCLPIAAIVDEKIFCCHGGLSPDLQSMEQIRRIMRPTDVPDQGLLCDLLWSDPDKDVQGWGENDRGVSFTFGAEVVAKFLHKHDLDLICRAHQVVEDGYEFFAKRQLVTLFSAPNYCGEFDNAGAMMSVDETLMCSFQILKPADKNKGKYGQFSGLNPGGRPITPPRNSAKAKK
# Sequence of Tyrosine-protein phosphatase non-receptor type 11 (Homo sapiens) (Q06124 whole entry, looked up): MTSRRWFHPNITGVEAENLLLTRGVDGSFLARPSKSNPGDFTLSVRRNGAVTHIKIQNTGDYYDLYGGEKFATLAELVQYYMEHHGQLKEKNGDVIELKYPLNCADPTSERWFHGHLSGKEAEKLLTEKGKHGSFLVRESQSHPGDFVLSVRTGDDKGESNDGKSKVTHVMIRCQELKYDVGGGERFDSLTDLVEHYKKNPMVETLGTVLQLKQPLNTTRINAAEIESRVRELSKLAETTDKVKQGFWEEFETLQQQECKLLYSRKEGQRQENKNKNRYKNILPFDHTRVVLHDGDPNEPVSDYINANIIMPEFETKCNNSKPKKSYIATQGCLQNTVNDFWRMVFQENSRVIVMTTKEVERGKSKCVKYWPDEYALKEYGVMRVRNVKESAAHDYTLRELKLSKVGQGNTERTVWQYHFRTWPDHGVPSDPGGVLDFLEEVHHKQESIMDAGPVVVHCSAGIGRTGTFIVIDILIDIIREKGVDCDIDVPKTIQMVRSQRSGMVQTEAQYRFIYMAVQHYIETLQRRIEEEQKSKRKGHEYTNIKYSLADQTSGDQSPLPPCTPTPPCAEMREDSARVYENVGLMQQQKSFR
smiles,measurement,setting,value
CC(C)=CC1C(C(=O)OCN2C(=O)C3=C(CCCC3)C2=O)C1(C)C (centres undefined),outcome,[1],inactive
CC[C@H](C)[C@H]1O[C@]2(C=C[C@@H]1C)C[C@@H]1C[C@@H](C/C=C(\C)[C@@H](O[C@H]3C[C@H](OC)[C@@H](O[C@H]4C[C@H](OC)[C@@H](NC)[C@H](C)O4)[C@H](C)O3)[C@@H](C)/C=C/C=C3\CO[C@@H]4[C@H](O)C(C)=C[C@@H](C(=O)O1)[C@]34O)O2,outcome,[2],inactive
same,outcome,[3],inactive
same,AC50,[4],25 µM (active)
same,AC50,[5],39.3 µM (active)
same,AC50,[1],7.94 µM (active)
same,AC50,[6],16.8 µM (active)
same,AC50,[7],4.5 nM (active)
Cc1cc(C2CC2)nc(Nc2ccccc2)n1,outcome,[4],inactive
CSc1nc(NC(C)C)nc(NC(C)C)n1,AC50,[4],3.43 µM (active)
same,AC50,[5],5.79 µM (active)
CNC(=O)ON=C(C)SC,outcome,[8],inactive
same,outcome,[1],inactive
CCNc1nc(Cl)nc(NC(C)(C)C#N)n1,AC50,[4],0.39 µM (active)
same,AC50,[5],13.6 µM (active)
same,outcome,[9],inactive
CCOC(=O)CC(SP(=O)(OC)OC)C(=O)OCC (centres undefined),outcome,[3],inactive
same,outcome,[10],inactive
CCOP(=S)(OCC)Oc1ccc([N+](=O)[O-])cc1,outcome,[4],inactive
CCC(=O)Nc1ccc(Cl)c(Cl)c1,AC50,[4],25 µM (active)
same,outcome,[6],inactive
CN(C)[C@@H]1C(=O)C(C(N)=O)=C(O)[C@@]2(O)C(=O)C3=C(O)c4c(O)cccc4[C@@](C)(O)[C@H]3[C@H](O)[C@@H]12,AC50,[2],9.28 µM (active)
same,outcome,[2],inactive
same,AC50,[4],23.1 µM (active)
same,AC50,[5],6.97 µM (active)
same,outcome,[11],inactive
same,AC50,[1],4.72 µM (active) and 4.22 µM (active) and 15.1 µM (active)
same,outcome,[1],inactive
same,AC50,[6],23.1 µM (active)
same,AC50,[10],17.4 µM (active)
same,AC50,[12],23.1 µM (active)
same,AC50,[13],10.9 µM (active) and 2.67 µM (active)
same,AC50,[7],2.52 µM (active) and 1.53 µM (active) and 2.46 µM (active)
same,AC50,[14],3.91 µM (active) and 18.2 µM (active) and 1.8 µM (active)
same,AC50,[15],2.9 µM (active)
same,AC50,[9],26.3 µM (active)
same,AC50,[16],20.1 µM (active)
same,AC50,[17],12.1 µM (active)
same,AC50,[18],2.57 µM (active)
